The full ranking holds about 33,000 sequences; the median of “E-score (-0.5 to 0.5)” is about -0.054, and the highest 2% start at about 0.39. The sample as a whole holds a higher share of the highest values than the screen did.
What follows are sequences tested against Ylr278c (UniProt Q05854) (assay: PBM E-score (8-mer binding enrichment) (E-score (-0.5 to 0.5)); higher = stronger / more preferred TF binding). Conditions: protein concentration: 200 nM; construct: GST-DNA-binding domain.
Method in brief: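 PURExpress in vitro transcription/translation supplied GST-tagged yeast transcription factors, either full-length or DNA-binding domain. Applied at about 100-200 nM to universal all-10-mer Agilent arrays double-stranded by primer extension, the bound protein was detected with fluorescent anti-GST. E-scores, modified Wilcoxon-Mann-Whitney statistics, were given by the Universal PBM Analysis Suite to ungapped eight-base words pooled with their reverse complements after masliner normalisation.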

Chain of UniProt Q05854 (Q05854 whole entry, the tested form may be a part): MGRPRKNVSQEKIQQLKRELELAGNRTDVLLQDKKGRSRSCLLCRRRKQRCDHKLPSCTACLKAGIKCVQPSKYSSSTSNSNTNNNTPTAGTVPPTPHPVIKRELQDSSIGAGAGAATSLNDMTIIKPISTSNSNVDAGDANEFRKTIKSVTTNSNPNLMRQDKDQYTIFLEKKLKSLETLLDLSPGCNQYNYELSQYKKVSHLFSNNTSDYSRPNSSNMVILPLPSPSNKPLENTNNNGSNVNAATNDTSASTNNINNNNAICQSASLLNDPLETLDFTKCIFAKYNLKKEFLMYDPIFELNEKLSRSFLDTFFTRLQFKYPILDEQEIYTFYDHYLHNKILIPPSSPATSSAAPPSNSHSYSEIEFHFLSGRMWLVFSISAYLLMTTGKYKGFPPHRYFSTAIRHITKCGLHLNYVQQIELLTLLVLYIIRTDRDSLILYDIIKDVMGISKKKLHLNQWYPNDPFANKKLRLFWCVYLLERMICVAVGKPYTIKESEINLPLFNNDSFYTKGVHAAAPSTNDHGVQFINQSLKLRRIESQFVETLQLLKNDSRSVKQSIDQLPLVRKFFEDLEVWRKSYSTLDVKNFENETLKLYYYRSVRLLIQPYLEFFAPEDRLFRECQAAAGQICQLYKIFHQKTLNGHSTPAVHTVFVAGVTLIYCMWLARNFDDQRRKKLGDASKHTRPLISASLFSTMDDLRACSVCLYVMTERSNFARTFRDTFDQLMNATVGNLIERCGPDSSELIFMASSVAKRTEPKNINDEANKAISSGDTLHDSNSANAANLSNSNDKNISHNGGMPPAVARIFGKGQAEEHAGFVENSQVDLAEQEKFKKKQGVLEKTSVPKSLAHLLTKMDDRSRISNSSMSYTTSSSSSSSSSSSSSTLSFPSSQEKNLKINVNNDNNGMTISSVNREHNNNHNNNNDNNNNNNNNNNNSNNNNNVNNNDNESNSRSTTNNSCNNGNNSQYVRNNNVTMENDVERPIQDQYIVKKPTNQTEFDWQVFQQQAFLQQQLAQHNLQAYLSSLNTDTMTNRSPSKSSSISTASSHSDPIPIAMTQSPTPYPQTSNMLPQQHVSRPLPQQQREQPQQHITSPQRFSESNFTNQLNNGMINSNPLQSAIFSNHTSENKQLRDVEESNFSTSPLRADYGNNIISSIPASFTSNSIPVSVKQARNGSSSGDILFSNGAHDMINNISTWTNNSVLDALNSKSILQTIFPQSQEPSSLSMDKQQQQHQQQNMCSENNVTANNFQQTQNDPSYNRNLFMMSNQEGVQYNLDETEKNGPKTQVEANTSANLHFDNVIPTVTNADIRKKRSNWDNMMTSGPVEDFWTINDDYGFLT

Sequence | PBM E-score
CCGACGCC | 0.361
ATTTCGGC | 0.275
CACCGGCG | 0.383
TACGGAGA | 0.386
ACGCATGC | -0.0181
ATACGGAG | 0.425
AACCCTAA | -0.0663
ACGATGGC | -0.144
GGGTCCGA | 0.366
AGCTCCCG | 0.0891
TCAGGAGA | -0.0923
ATGTTCCG | 0.429
AAGGGAAT | -0.149
AGGCGGGG | 0.221
CTCCGGGA | 0.468
GTCTCCAA | -0.111
ATTTCCCC | 0.127
GCCCTCAC | -0.226
CCGGACAC | 0.371
GACTAAAC | -0.0103
CCGGAGAA | 0.489
TGGAGCCA | -0.194
AAGCTATG | -0.249
CTCCGAAG | 0.479
GTAGGGCA | -0.038

Sequence | PBM E-score
CCACGGAA | 0.34
AACTTCCA | 0.0686
ACCCGGCG | 0.258
ACTCCATC | 0.275
AACTCGGT | 0.00153
AAGCGGCG | 0.222
CGCTCCGC | 0.317
ACCTTCTA | -0.186
ACGGATCG | 0.142
AAATGCCC | -0.0631
CTATAAAG | 0.0306
AGGACAAC | -0.163
CGCCCGGA | 0.435
CGCGGATA | 0.32
CTAGGCAA | -0.0858
GGACTGAC | -0.0427
AATCTCCG | 0.484
ACCGCCGG | 0.403
AGTCTTGA | -0.247
AGTTCCGA | 0.43
ATAACCTA | -0.148
CTCGGAAG | 0.303
GGGAATAC | 0.176
AAGCCACG | -0.0652
AAGCGTTG | -0.256

Sequence | PBM E-score
GCCCTTCC | -0.0379
CTCCGAAC | 0.457
CGGGATTA | 0.406
CCGGTCCC | 0.355
CCGTTCCG | 0.402
CCTTTGAC | -0.121
CGTCCGGC | 0.407
ACCCGGGA | 0.307
CAAGCTGC | -0.103
CCGATCCA | 0.208
CTGGAAAA | -0.00229
GTCAACAA | -0.23
GCTCCGGA | 0.464
ACCGGCGT | 0.3
AGACGGAA | 0.238
CTGAGATC | -0.196
CCGGCCGA | 0.415
AGCGGAGC | 0.381
GCCCGGGC | 0.356
GGGAACAA | 0.0828
CATCTCCG | 0.463
AGCCGTAT | -0.0908
GCAGACGA | -0.119
CTTATCTA | -0.0407
AACACAAT | -0.152

Sequence | PBM E-score
CGCTCCCA | 0.0833
CCCGCGGA | 0.409
GGCGCATA | 0.0769
CATCCGAA | 0.303
TCTCCAAA | -0.126
GCGGGACC | 0.216
ACCGCGGT | 0.178
CATAGCCG | 0.23
ATGGCTGG | -0.209
CCAGCTCC | 0.22
ATGCACCG | 0.178
TAGATAAA | -0.0204
CTTCGGCC | 0.154
GAGCGCGC | 0.182
CAGGAGGA | -0.219
CGAACTCA | -0.0578
ATCGGAAA | 0.416
CACGCTCC | 0.129
ATGTTCCC | -0.0151
GATCGGAA | 0.408
GACTCCTA | -0.191
CGCCGGCA | 0.39
AAGCCCGA | 0.27
GCATCGGC | 0.308
ATCCCGGG | 0.392

Sequence | PBM E-score
CGTATTTA | 0.0653
CCGATCGG | 0.43
GACCGGAC | 0.383
CTGAGTGC | -0.133
GCCGCGAA | 0.233
CTTCCGGA | 0.451
CACGCCGA | 0.211
ACACACTA | -0.13
GACCCCGA | 0.336
CAGTCCAA | -0.218
AGAATTCC | 0.283
CGCCGGAA | 0.432
CGACTGAG | -0.181
TGCCGTAA | -0.0603
AATCGGTG | 0.126
CGCCGAAG | 0.365
GGCGGAAC | 0.349
TCATTCAA | -0.146
AACCACTG | -0.136
GGAACCAC | 0.0576
ACCTCAAT | -0.178
CACTCCCG | 0.193
CATCAAGC | -0.0328
CGGAAAAG | 0.373
AACTGGCC | 0.0711

Sequence | PBM E-score
CTGAGTTC | 0.0225
CTCTCCGC | 0.325
CATGTACG | -0.0652
AGCTCCGA | 0.47
GACTCGGC | 0.134
GCACCACC | 0.0569
CAATTCCG | 0.465
CCACCGGA | 0.455
CTTAAGAA | -0.14
CACCGGCC | 0.273
TCCGAAAA | 0.431
GTATTGTA | 0.0802
GTCTCGGA | 0.385
AGGAATAC | -0.0793
CCTCCGTA | 0.37
AAATTCCG | 0.471
ATACGATA | -0.118
GACTCCTC | -0.135
CGGAATAA | 0.433
CGGAGTTA | 0.493
AGGATCCG | 0.226
ATACCCCA | 0.00063
ACCGGATG | 0.279
GACCTCCA | 0.0669
ATTCCGGA | 0.46

Sequence | PBM E-score
CCTATCAC | -0.119
AGGAGAAG | -0.151
CCCTCCGA | 0.405
AGACTCCC | -0.167
CGTCGGAC | 0.397
ATTTGTCA | -0.182
ACACTCCG | 0.398
ACTAGCGA | -0.0813
AAGCCCGT | 0.0339
AAGCTTGA | -0.0383
CCCGCCGA | 0.334
AATGAACG | -0.131
CATCCATA | -0.123
CAGTGCGG | 0.257
AGGCGTAT | -0.308
CGCGGAGC | 0.41
AGGAGTGC | -0.139
AATGCGGT | 0.116
CAATTCCC | 0.19
GGCACTAC | -0.0733
CCGGGATA | 0.395
CCCATCTC | 0.0175
ATCGCCGG | 0.421
GATGGGGC | -0.023
CGGGAGCA | 0.108

Sequence | PBM E-score
AAATGGTT | -0.0331
AACTGACC | 0.152
GTTGCTTA | -0.107
ATGTCCCG | 0.319
AATCGGGA | 0.231
GATTCCGA | 0.413
CGTCCAAA | 0.14
CGGATTCA | 0.161
CTGAAAAG | -0.131
GGACGGAC | 0.359
ATCTTGAC | -0.292
AGGAAATC | 0.178
AACACTTG | -0.16
AATTCAGG | 0.127
CGAAAGAC | 0.133
ATCCCGGC | 0.391
ACCGGAAT | 0.389
AACCGGAT | 0.367
GACCGGTC | 0.397
AAATCCTA | 0.0982
AGTCCGGC | 0.44
TATTCCAA | -0.177
ACACCTAG | -0.13
AATCCGTA | 0.195
ACCTCCAA | -0.209

Sequence | PBM E-score
GGGATTTA | 0.287
GAGGGGTA | -2e-05
AACCCATC | -0.0461
GGATCGTA | -0.00905
GAATCCGA | 0.368
ATCTCCCC | -0.00596
GAGGCCGA | 0.217
GCGCAGCC | 0.0388
GAGACTCC | 0.249
AGCACCGC | 0.121
CCGCTCCA | 0.064
CACTACGG | 0.201
GTGACGTA | -0.142
GTTTCTGA | 0.0572
GCGATGCC | 0.0401
GATAGTGA | -0.0321
CTTTGGTA | -0.0286
AGCATTGC | -0.106
ATTCATAC | 0.0829
GGCCGGGA | 0.325
CTCCTTTA | -0.132
GGCTCGGA | 0.38
CCGGAAAG | 0.319
ACTCCTGG | -0.0351
GTCCGACA | 0.393

Sequence | PBM E-score
CAACTGGG | -0.0669
CATCGGAA | 0.396
AATATGAA | 0.0372
AAGATGGT | -0.0478
TCCTCCCA | 0.0879
AGTCCGGA | 0.476
AGACACTG | -0.321
CGCCGAAA | 0.358
CGGAAGTC | 0.396
AAGGAGTC | -0.127
ATAGCTCG | -0.0396
ACTAATGC | 0.126
ATTCCGAA | 0.456
ATCTTCGG | 0.303
ATTCCGCA | 0.356
TAGTCCGA | 0.415
CGCGACAA | 0.106
AATGCCGT | 0.381
ATGAAGCC | 0.0954
ACGATCCG | 0.283
TCCGCCGA | 0.437
CGAGTCCG | 0.391
ACATATCA | -0.0989
CACCTCCC | -0.129
ATCCAAGG | 0.0179

Sequence | PBM E-score
TGTCCTAA | -0.233
AGACTCCG | 0.418
ACCGGACA | 0.401
AGCCGGGG | 0.26
CACTCCAA | 0.031
ACTCCGCT | 0.417
ACCATAGA | 0.00619
GTCCGTGA | 0.278
CCGCGCCA | 0.182
AAAGCCGG | 0.391
GACAATTA | 0.0117
GCGATATA | 0.00114
GAACCAGC | -0.126
GACGGAAC | 0.192
CAGCGGAA | 0.359
AATTTCTC | 0.121
ACCGGGCA | 0.279
GCAGTCGA | -0.0263
ACATCGGA | 0.377
CGTAAGGC | -0.161
AGCGACTC | -0.142
AGTCCAAG | -0.236
CTGAACCC | -0.0929
CCCAGTCC | -0.0128
GCCCCGGA | 0.439

Sequence | PBM E-score
GCAGGTCA | -0.134
CGACTGAC | -0.171
GCTCCGAA | 0.464
GCAGGATA | -0.221
ATGGAGCG | -0.0671
CTTTCCGA | 0.354
CGGAATTA | 0.466
CGGAGCAA | 0.456
GTAAACAA | -0.0542
ATACGGAA | 0.345
CTGACTTC | 0.088
TGGAATAA | -0.0106
AATATCGA | -0.0141
AACCTCCC | 0.0351
GCTAGATA | -0.085
GTCCGGCA | 0.41
AATCGGAC | 0.397
CCACCGGG | 0.329
CAAAGCGG | 0.175
CGGACATC | 0.421
ACTAGCAA | -0.104
ATTCCGCG | 0.439
GCTTTTGA | -0.0305
CAGGCCGG | 0.176
ATAAATAT | 0.106

Sequence | PBM E-score
ATTCCAAG | -0.077
CCCGGGGA | 0.358
GCCTCCAC | -0.044
CCGGACTA | 0.458
CATCGGCG | 0.304
AACGCCGC | 0.339
AGTATCAC | -0.0655
ACCGGCCT | 0.179
CCGCGCGG | 0.433
ATGGAGAC | -0.103
GGATCTGA | 0.00665
GACCGGCA | 0.258
ACCTCCAC | 0.0767
CGCCGAGA | 0.304
ATTCGGAG | 0.422
ATTCGCTC | 0.0759
CGTGGCCC | -0.0746
AAATAGCC | -0.00231
CGCTCCGA | 0.432
GATCCTGC | -0.00417
CTGAGGTC | -0.297
ACCAGTCA | -0.036
AATCTATG | -0.0536
CCGGCGAA | 0.404
CGGCGGAC | 0.411

Sequence | PBM E-score
ACCTCTCA | 0.0413
GGGCGAAC | 0.0496
TCGGACCA | 0.379
TCCCTCAA | -0.106
CTATCGTA | -0.18
CCGATTCG | 0.267
CCGGAGCG | 0.458
CATGCTGC | -0.0378
CCCGGAAA | 0.429
ACCCCCGG | 0.334
GCGGCGCC | 0.289
CTTCGGGC | 0.0457
ACTCGGTG | 0.0389
CGCGGACA | 0.345
ACATTCCG | 0.332
GTCAGCAA | -0.18
GGGCCGTA | 0.0879
AGCATAGG | -0.11
GCCCGATA | 0.0679

Source: the supplement of paper PMC3334620
